Our source for the remaining activity values is PubChem BioAssay AID602143 (Vanderbilt Specialized Chemistry Center, 2011).

Molecules are shown by their SMILES. The source made the active and inactive calls. Rule as the data show it: active = remaining activity below about 50%; inactive = the rest.

The target of this experiment is Phospholipase D2 (Homo sapiens) (UniProt O14939). The experiment is described as follows: cellular phospholipase D2 activity inhibition – cell-based, HEK293, single concentration (AID 602143).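 Also: tested at 200 nM.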 To be noted: HEK293 cellular PLD2 activity, percent of control; hits give low values.
Sequence of Phospholipase D2 (Homo sapiens) (O14939 whole entry, looked up): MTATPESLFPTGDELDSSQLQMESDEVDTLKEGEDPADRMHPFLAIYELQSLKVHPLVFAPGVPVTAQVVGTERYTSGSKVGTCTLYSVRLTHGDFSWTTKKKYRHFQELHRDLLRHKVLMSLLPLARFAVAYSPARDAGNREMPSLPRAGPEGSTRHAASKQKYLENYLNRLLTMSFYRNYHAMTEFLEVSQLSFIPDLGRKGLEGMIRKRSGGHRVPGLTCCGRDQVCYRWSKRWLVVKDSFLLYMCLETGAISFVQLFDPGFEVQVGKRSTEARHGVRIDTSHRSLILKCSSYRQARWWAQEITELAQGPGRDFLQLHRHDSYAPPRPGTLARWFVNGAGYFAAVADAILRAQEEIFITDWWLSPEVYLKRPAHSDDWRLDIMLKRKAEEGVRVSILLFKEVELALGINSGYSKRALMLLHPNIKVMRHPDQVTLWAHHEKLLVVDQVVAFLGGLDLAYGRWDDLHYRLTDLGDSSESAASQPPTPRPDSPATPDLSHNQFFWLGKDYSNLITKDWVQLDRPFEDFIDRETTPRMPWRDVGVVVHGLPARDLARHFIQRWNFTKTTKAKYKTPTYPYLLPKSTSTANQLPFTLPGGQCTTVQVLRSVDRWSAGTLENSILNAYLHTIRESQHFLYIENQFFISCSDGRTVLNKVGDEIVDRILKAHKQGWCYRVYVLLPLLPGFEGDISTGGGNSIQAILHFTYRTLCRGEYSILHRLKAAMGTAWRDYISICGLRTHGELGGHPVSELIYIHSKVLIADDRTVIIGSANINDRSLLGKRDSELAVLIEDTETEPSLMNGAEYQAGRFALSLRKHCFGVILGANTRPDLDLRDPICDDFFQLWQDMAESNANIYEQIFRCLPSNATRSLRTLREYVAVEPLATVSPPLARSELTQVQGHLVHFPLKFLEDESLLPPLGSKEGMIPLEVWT
Sequence of Phospholipase D2 (Homo sapiens) (O14939 whole entry, looked up): as above
One may read the remaining activity as the signal under treatment as a percentage of the control signal. `O=C(NCCN1CCC(n2c(=O)[nH]c3ccc(F)cc32)CC1)c1cccc2c1C(=O)c1ccccc1-2`: the remaining activity was 0% (active).
Take `CC(C(=O)NCCN1CCN(c2ccncc2)CC1)(c1ccccc1)c1ccccc1`: the remaining activity was 110% (inactive).
On to `O=C(C1C[C@@H]1c1ccccc1)N1CCC(n2c(=O)[nH]c3cc(Cl)ccc32)CC1` (some centres not stated), for which the remaining activity was 72.5% (inactive).
With `Cn1c(=O)n(C2CCN(CCNC(=O)c3ccc(F)cc3)CC2)c2ccccc21`, the remaining activity is 69.8% (inactive).
`O=C(NCCN1CCC(n2c(=O)[nH]c3ccccc32)CC1)c1cc2ccc3ccccc3c2c2ccccc12`: the remaining activity is 109% (inactive).
Consider `O=C(NCCN1CCC(n2c(=O)[nH]c3cc(I)ccc32)CC1)c1ccc(Cl)cc1`, for which the remaining activity was 36.7% (active).
Turning to `O=C(NCCN1CCC(n2c(=O)[nH]c3ccccc32)CC1)c1ccc2c(c1)CCCC2`, the remaining activity is 96.1% (inactive).
`CCCCS(=O)(=O)NCCN1CCC(n2c(=O)[nH]c3ccccc32)CC1`: the remaining activity was 78.3% (inactive).
The value for `C[C@@H](CN1CCC(c2nc3ccccc3[nH]2)CC1)NC(=O)c1ccc2ccccc2c1` was 86.5% (inactive); that for `C[C@@H](CN1CCC(n2c(=O)[nH]c3ccccc32)CC1)NC(=O)c1cc2ccccc2s1` was 38.6% (active).
For the molecule `Cc1ccccc1NC(=S)NCCN1CCC(n2c(=O)[nH]c3ccccc32)CC1`, the remaining activity was 145% (inactive).
The value for `O=C(NCCN1CCC2(CCc3ccccc32)CC1)[C@H]1C[C@@H]1c1ccccc1` was 99.8% (inactive); that for `O=C(NCCN1CCC(n2c(=O)[nH]c3ccccc32)CC1)c1ccc(-c2ccccc2)o1` was 68.6% (inactive); that for `C[C@@H](CN1CCC(n2c(=O)[nH]c3ccccc32)CC1)NC(=O)Cc1cccs1` was 99.6% (inactive).
Regarding `O=c1[nH]c2ccccc2n1C1CCN(CCNS(=O)(=O)c2ccc([N+](=O)[O-])cc2)CC1`, the remaining activity was 80.3% (inactive).
Turning to `O=C(NCCN1CCC(n2c(=O)[nH]c3ccccc32)CC1)N1c2ccccc2Sc2ccccc21`, the remaining activity was 111% (inactive).
For `CC(C)C(=O)N[C@@H](C)CN1CCC(n2c(=O)[nH]c3ccccc32)CC1`, the remaining activity is 106% (inactive).
`O=C(NCCN1CCC(n2c(=O)[nH]c3ccccc32)CC1)c1ccc2ccc3c4c2c1CC=C4CC=C3`: the remaining activity was 79.2% (inactive).
As for `O=C(NCCN1CCC(n2c(=O)[nH]c3ccccc32)CC1)C1CCCCCC1`, the remaining activity is 104% (inactive).
In the case of `O=C(NCCN1CCN(c2ccncc2)CC1)c1ccc(F)cc1O`, the remaining activity is 112% (inactive).
The value for `O=C(NCCN1CCC(C(=O)Nc2ccccc2)CC1)c1ccc2ccccc2c1` was 106% (inactive).
The value for `C[C@@H](CN1CCC2(C=Cc3ccccc32)CC1)NC(=O)c1ccc2ccccc2c1` was 147% (inactive); that for `C[C@@H](CN1CCC(n2nnc3cc(C(F)(F)F)ccc32)CC1)NC(=O)c1ccc2ccccc2c1` was 107% (inactive).
`O=c1[nH]c2ccccc2n1C1CCN(CCNS(=O)(=O)c2ccc(Cl)cc2)CC1`: the remaining activity was 115% (inactive).
The value for `O=C(NCCN1CCC(n2c(=O)[nH]c3ccccc32)CC1)c1cnc2ccccc2n1` was 87.4% (inactive); that for `C[C@@H](CN1CCC(c2nc3ccccc3[nH]2)CC1)NC(=O)C1CC1c1ccccc1` (some centres not stated) was 90.3% (inactive); that for `O=C(c1ccc(Cl)cc1)N1CCC2(CC1)C(=O)NCN2c1ccccc1` was 69.9% (inactive).
